Experimental findings from PubChem BioAssay (NCATS) are described below.

The structures appear in SMILES notation. Records with an inconclusive call do not appear. Active and inactive are the calls of the source. Calls come from the whole dose curve; as a rule, active = well fitted cell-killing curve with a large enough effect; inconclusive = small, poorly fitted or top-dose-only effect, or effect the other way; inactive = no such curve, though single readings can be large or run the other way.
Potency is the fitted concentration of half-maximal effect.

The assay is described as follows: Quantitative High-Throughput drug screen in 47 multiple myeloma cell lines against the NCATS MIPE library collection: H1112_PLB cell viability assay (AID 1918967; note: nearly all actives have a fitted effect of over 30% in size). Particulars: H1112 myeloma cells viability, ATP luminescence, 48 h; series mostly up to 45.8 µM; viability: at the top concentration. From the text:
PI: Beverly A. Mock Ph.D.
Laboratory of Cancer Biology and Genetics,
Center for Cancer Research, National Cancer Institute,
National Institute of Health, Bethesda, Maryland
Drug resistance and disease progression are common in multiple myeloma (MM) patients, underscoring the need for new therapeutic combinations. […] We hypothesized that effective combinations would reduce MYC expression and enhance p16 activity. […] These preclinical data identify potentially useful drug combinations for evaluation in drug-resistant MM and reveal potential mechanisms of combined drug sensitivity.
Described herein is the primary MIPE qHTS used to cherrypick compounds. Validated compounds were then further tested for potential synergistic activiy.
[1] Peat TJ, Gaikwad SM, Dubois W, Gyabaah-Kessie N, Zhang S, Gorjifard S, Phyo Z, Andres M, Hughitt VK, Simpson RM, Miller MA, Girvin AT, Taylor A, Williams D, D'Antonio N, Zhang Y, Rajagopalan A, Flietner E, Wilson K, Zhang X, Shinn P, Klumpp-Thomas C, McKnight C, Itkin Z, Chen L, Kazandijian D, Zhang J, Michalowski AM, Simmons JK, Keats J, Thomas CJ, Mock BA. Drug combinations identified by high-throughput screening promote cell cycle transition and upregulate Smad pathways in myeloma. Cancer Lett. 2023 Aug 1;568:216284. doi: 10.1016/j.canlet.2023.216284. Epub 2023 Jun 24. PMID: 37356470; PMCID: PMC10408729.
SEQUENCE No. (e.g., 1, 2, 3, etc.); […] (e.g., Cells, Incubation, Reagent, etc.); VALUE and DESCRIPTION.
1; Cells; 5 uL; white, solid bottom 1536-well Greiner assay plate.
2; Compounds; 23 nL; Kalypsis pin tool (Wako USA) equipped with a 1536-well pin head to transfer to the assay plates.
3; Incubation; 48 hours; 37C incubation.
4; Reagent;5uL; CellTiter Glo (Promega).
5; Detector; 425V; Luminescence; Viewlux PerkinElmer.
NOTES (numbers refer to Sequence numbers above)
1. The cell-based screening methods employed in this study were like those previously published. Briefly, the corresponding myeloma cell lines were screened in 1,536-well plates with 500 cells, 5-uL per well for inhibition of cell viability (assessed by measuring ATP levels with CellTiterGlo).
2. NCATS MIPE 4.0 library of approved and investigational drugs were added using the Kalypsis pin tool. Wells treated with DMSO only for 100% viability and media only wells for 0% viability were used as controls.
3. The assay plates were covered and incubated for 48 hours in a 37C, 5% CO2 incubator with controlled humidity.
4. After 48 hours, CellTilter-GloTM luminescent substrate mix (Promega) reagent was added to the assay plate and plates we incubated for 5 min at room temperature.
5. Signal was measured as median relative luminescence units on a ViewLux (PerkinElmer) multiplate reader.
[1] Heske CM, Davis MI, Baumgart JT, Wilson K, Gormally MV, Chen L, Zhang X, Ceribelli M, Duveau DY, Guha R, Ferrer M, Arnaldez FI, Ji J, Tran HL, Zhang Y, Mendoza A, Helman LJ, Thomas CJ. Matrix Screen Identifies Synergistic Combination of PARP Inhibitors and Nicotinamide Phosphoribosyltransferase (NAMPT) Inhibitors in Ewing Sarcoma. Clin Cancer Res. 2017 Dec 1;23(23):7301-7311. doi: 10.1158/1078-0432.CCR-17-1121. Epub 2017 Sep 12. PMID: 28899971; PMCID: PMC6636827.
For `C1CCC(C(CC2CCCCN2)C2CCCCC2)CC1` (stereo not given), the Potency is 23.5 µM (active).
Regarding `CN(Cc1cc(Br)cc(Br)c1N)C1CCCCC1`, the “viability” value is 110% (inactive).
As to `O=S(=O)(c1cccc2cnccc12)N1CCCNCC1`, the Potency was 16.6 µM (active).
As to `CCc1cc(C(N)=S)ccn1`, the “viability” value is 92.4% (inactive).
As to `CN(C)CCc1c[nH]c2ccc(C[C@H]3COC(=O)N3)cc12`, the “viability” value is 106% (inactive).
Turning to `CCn1cc(C(=O)O)c(=O)c2cc(F)c(N3CCNCC3)nc21`, the “viability” value is 86.6% (inactive).
Turning to `C[C@]12C=CC(=O)C=C1CC[C@@H]1[C@@H]2C(=O)C[C@@]2(C)[C@H]1CC[C@]2(O)C(=O)CO`, the “viability” value is 141% [at 23.2 µM] (inactive).
Turning to `CC(C)OC(=O)C(C(=O)OC(C)C)=C1SC=CS1`, the “viability” value was 115% (inactive).
On to `COc1c(N2CCNC(C)C2)c(F)cc2c(=O)c(C(=O)O)cn(C3CC3)c12` (stereo not given), for which the “viability” value was 91.9% (inactive).
The same measure, in the same setting: the result for `CC(=O)CC(c1ccccc1)c1c(O)c2ccccc2oc1=O` (stereo not given) reads 121% (inactive); that for `CC(N)C12CC3CC(CC(C3)C1)C2` (stereo not given), 114% (inactive).
Consider `CN1CCCC(n2nc(Cc3ccc(Cl)cc3)c3ccccc3c2=O)CC1` (stereo not given), for which the Potency is 1.87 µM (active).
`COc1cnc(NS(=O)(=O)c2ccc(N)cc2)nc1`: the “viability” value is 81.3% (inactive).
`NNC(=O)c1ccncc1`: the “viability” value is 108% (inactive).
`CCOC(=O)c1ccc(C#Cc2ccc3c(c2)C(C)(C)CCS3)nc1`: the Potency is 20.9 µM (active).
On the same count and under the same terms, the result for `Oc1c(Cl)cc(Cl)c2cccnc12` reads 11.8 µM (active).
In the case of `O=C(O)c1cc(=O)[nH]c(=O)[nH]1`, the “viability” value was 117% (inactive).
The same measure, in the same setting: under `Nc1ccc(S(=O)(=O)Nc2ccccn2)cc1` stands 93.8% (inactive); under `COc1ncnc(NS(=O)(=O)c2ccc(N)cc2)c1OC`, 86.6% (inactive).
As to `C[C@@H]1C[C@H]2[C@@H]3CCC4=CC(=O)C=C[C@]4(C)[C@@]3(Cl)[C@@H](O)C[C@]2(C)[C@@]1(OC(=O)c1ccco1)C(=O)CCl`, the Potency is 5.26 µM (active).
In the case of `COc1ccc(-c2ccc3cc(C(=O)O)ccc3c2)cc1C12CC3CC(CC(C3)C1)C2`, the “viability” value is 115% (inactive).
On the same count and under the same terms, the result for `CNS(=O)(=O)Cc1ccc2[nH]cc(CCN(C)C)c2c1` reads 105% (inactive).
With `CCOC(=O)[C@H](CCc1ccccc1)N[C@H]1CCc2ccccc2N(CC(=O)O)C1=O`, the Potency was 23.5 µM (active).
As for `CNC(=O)c1cc(Oc2ccc(NC(=O)Nc3ccc(Cl)c(C(F)(F)F)c3)cc2)ccn1`, the Potency is 9.35 µM (active).
`Cn1c(=O)c2c(ncn2CC(O)CO)n(C)c1=O` (stereo not given): the “viability” value is 96.5% (inactive).
For the compound `CN(C)c1ccc(C(=C2C=CC(=[N+](C)C)C=C2)c2ccc(N(C)C)cc2)cc1`, the Potency is 0.0372 µM (active).
Regarding `Nc1nc(F)nc2c1ncn2[C@@H]1O[C@H](CO)[C@@H](O)[C@@H]1O`, the Potency was 0.526 µM (active).
As to `CCN(CC)CCn1c(=O)c(Cc2ccc(OC)cc2)nc2ccccc21`, the “viability” value was 99.3% (inactive).
`O=S(=O)(O)CCS`: the “viability” value is 121% (inactive).
Turning to `O=C(NCC1CN(c2ccc(N3CCOCC3=O)cc2)C(=O)O1)c1ccc(Cl)s1` (stereo not given), the “viability” value was 100% (inactive).
Turning to `CCCCOc1ccc(CC(=O)NO)cc1`, the Potency was 8.33 µM (active).
As to `CCC(=O)O[C@]1(C(=O)CCl)[C@@H](C)C[C@H]2[C@@H]3CCC4=CC(=O)C=C[C@]4(C)[C@@]3(F)[C@@H](O)C[C@@]21C`, the “viability” value is 129% (inactive).
With `COc1ccccc1OCC(O)COC(N)=O` (stereo not given), the “viability” value is 123% (inactive).
On to `CC(C(=O)O)c1ccc2c(c1)CC(=O)c1ccccc1S2` (stereo not given), for which the “viability” value was 108% (inactive).
Same read-out and setting: under `CC1=NN(c2ccccc2)C(=O)C1` stands 122% (inactive).
In the case of `CC(C)(C)NC(=O)[C@H]1CC[C@H]2[C@@H]3CC[C@H]4NC(=O)C=C[C@]4(C)[C@H]3CC[C@]12C`, the Potency was 1.18 µM (active).
Consider `O=C(O)c1cccnc1`, for which the “viability” value is 126% (inactive).
Consider `CC(C)(C)C(=O)OCOP(=O)(COCCn1cnc2c(N)ncnc21)OCOC(=O)C(C)(C)C`, for which the Potency is 3.72 µM (active).
With `CCOCC(O)COc1ccc(NC(=O)CC[S+](C)C)cc1` (stereo not given), the “viability” value was 108% (inactive).
Take `CCOC(=O)c1ccc(OC(=O)CCCCCN=C(N)N)cc1`: the “viability” value is 108% (inactive).
